Assay results taken from publication PMC7862700, “An all-to-all approach to the identification of sequence-specific readers for epigenetic DNA modifications on cytosine”.

Tests used:
Experiment in all cases: DAPPL (digital affinity profiling via proximity ligation, sequencing); 10 mM Tris-HCl pH 7.5, 50 mM NaCl, 1 mM DTT, 4% glycerol, room temperature, 30 min; GST-TFs on glutathione beads, 16-mer random dsDNA library, 0.1% formaldehyde crosslink after washing; high values mean tight binding
FLI1 = target: T1, FLI1 (Homo sapiens, UniProt Q01543 1-452); conditions: protein: recombinant; tags: N-terminal GST; dsDNA, one strand shown
T1 sequence: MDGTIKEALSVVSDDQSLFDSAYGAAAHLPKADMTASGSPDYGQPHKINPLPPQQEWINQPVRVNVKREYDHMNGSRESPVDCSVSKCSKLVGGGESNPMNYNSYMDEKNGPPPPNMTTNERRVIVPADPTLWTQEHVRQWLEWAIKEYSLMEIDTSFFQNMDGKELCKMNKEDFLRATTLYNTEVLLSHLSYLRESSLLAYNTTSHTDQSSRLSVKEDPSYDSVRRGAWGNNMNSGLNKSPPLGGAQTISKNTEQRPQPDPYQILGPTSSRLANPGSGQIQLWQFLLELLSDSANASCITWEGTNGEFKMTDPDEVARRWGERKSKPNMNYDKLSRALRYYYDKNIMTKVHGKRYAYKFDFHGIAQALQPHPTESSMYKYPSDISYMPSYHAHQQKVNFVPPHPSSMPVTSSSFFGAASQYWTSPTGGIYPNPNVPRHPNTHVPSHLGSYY
In short: (§1)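 The binding signal reported is, for every hexamer, its read frequency for a factor over its read frequency for the tag-only sample. Reads came from pools of yeast-expressed, GST-fused human transcription factors on glutathione beads, barcoded with DNA and mixed with that sample, which were incubated with 200 nmole of a random double-stranded 16-mer DNA library in Tris/NaCl/DTT/glycerol buffer at room temperature for 30 min. After washing, the pools were crosslinked with 0.1% formaldehyde, proximity-ligated with BsaI/T4 ligase for 1 h at 37 °C, PCR-amplified and sequenced on an Illumina NextSeq500.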

ELK1 = target: T2, ELK1 (Homo sapiens, UniProt P19419 1-428); conditions: protein: recombinant; tags: N-terminal GST; dsDNA, one strand shown
T2 sequence: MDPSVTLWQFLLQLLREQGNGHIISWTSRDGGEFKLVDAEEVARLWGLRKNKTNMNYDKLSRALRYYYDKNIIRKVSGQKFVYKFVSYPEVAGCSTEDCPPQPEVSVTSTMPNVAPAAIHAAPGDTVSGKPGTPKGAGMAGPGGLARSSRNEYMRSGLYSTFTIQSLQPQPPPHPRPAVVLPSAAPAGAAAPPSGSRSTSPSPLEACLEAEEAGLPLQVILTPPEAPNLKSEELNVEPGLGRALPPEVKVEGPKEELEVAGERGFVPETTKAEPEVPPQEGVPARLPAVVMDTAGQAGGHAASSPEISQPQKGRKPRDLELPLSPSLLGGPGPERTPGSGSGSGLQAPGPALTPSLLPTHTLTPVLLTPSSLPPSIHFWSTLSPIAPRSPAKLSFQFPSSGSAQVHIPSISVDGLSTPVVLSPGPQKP
In short: as §1

GABPA = target: T3, GABPA (Homo sapiens, UniProt Q06546 1-454); conditions: protein: recombinant; tags: N-terminal GST; dsDNA, one strand shown
T3 sequence: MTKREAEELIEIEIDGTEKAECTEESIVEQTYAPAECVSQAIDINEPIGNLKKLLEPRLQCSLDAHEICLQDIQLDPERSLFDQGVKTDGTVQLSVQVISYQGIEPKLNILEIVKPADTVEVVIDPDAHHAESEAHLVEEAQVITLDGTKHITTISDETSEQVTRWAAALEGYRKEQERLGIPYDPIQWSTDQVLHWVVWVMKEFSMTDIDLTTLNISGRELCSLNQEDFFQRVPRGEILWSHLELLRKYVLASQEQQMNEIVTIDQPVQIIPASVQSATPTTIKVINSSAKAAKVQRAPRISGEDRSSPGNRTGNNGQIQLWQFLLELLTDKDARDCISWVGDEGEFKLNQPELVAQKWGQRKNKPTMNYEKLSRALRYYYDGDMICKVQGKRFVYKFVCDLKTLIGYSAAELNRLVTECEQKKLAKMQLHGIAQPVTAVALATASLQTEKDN
In short: as §1

ERG = target: T4, ERG (Homo sapiens, UniProt P11308 1-479); conditions: protein: recombinant; tags: N-terminal GST; dsDNA, one strand shown
T4 sequence: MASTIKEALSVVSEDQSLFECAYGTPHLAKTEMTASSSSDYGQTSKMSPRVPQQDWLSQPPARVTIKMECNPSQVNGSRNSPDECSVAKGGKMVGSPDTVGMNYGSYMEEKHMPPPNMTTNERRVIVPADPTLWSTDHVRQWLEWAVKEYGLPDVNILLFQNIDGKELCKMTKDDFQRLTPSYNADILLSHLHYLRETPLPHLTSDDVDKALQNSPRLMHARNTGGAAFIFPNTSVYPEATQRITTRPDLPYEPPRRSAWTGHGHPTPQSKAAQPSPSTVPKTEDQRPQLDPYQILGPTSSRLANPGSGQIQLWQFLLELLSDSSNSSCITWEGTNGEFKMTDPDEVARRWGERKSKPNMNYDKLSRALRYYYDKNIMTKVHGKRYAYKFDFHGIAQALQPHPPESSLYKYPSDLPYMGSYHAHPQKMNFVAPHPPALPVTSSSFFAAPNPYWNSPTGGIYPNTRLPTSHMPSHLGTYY
In short: as §1

ELF1 = ELF1 (Homo sapiens, UniProt P32519 1-619); conditions: protein: recombinant; tags: N-terminal GST; dsDNA, one strand shown
In short: as §1

EHF = target: T5, EHF (Homo sapiens, UniProt Q9NZC4 1-300); conditions: protein: recombinant; tags: N-terminal GST; dsDNA, one strand shown
T5 sequence: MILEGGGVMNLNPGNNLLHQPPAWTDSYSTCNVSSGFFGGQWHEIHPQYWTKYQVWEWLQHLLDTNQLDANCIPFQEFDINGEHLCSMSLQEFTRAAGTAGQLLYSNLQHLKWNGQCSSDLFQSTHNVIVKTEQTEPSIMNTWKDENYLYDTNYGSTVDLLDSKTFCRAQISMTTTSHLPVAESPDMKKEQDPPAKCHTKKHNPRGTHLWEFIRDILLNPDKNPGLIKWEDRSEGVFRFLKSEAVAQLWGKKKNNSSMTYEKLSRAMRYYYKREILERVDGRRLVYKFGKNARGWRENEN
In short: as §1

SPI1 = SPI1 (Homo sapiens, UniProt P17947 1-270); conditions: protein: recombinant; tags: N-terminal GST; dsDNA, one strand shown
In short: as §1

SPIB = SPIB (Homo sapiens, UniProt Q01892 1-262); conditions: protein: recombinant; tags: N-terminal GST; dsDNA, one strand shown
In short: as §1

ELK3 = target: T6, ELK3 (Homo sapiens, UniProt P41970 1-407); conditions: protein: recombinant; tags: N-terminal GST; dsDNA, one strand shown
T6 sequence: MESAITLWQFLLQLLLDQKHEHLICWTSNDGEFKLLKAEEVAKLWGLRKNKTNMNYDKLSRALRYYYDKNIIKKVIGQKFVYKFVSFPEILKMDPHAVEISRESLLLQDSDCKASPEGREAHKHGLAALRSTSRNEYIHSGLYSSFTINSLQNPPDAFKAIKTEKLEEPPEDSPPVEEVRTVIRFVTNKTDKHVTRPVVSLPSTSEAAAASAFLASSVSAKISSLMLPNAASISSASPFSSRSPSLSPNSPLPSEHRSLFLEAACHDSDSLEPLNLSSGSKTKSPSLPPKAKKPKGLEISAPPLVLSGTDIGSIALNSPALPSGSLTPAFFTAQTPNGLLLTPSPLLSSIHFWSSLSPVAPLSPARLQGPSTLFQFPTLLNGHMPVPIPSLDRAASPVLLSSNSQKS
In short: as §1

FEV = target: T7, FEV (Homo sapiens, UniProt Q99581 1-238); conditions: protein: recombinant; tags: N-terminal GST; dsDNA, one strand shown
T7 sequence: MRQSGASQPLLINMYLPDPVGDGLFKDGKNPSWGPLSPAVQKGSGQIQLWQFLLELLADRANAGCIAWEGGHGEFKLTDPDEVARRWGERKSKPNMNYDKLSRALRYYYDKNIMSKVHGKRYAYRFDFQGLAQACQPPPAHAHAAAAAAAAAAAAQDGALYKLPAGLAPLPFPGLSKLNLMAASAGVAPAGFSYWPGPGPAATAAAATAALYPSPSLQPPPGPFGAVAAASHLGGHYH
In short: as §1

ETV5 = ETV5 (Homo sapiens, UniProt P41161 1-510); conditions: protein: recombinant; tags: N-terminal GST; dsDNA, one strand shown
In short: as §1

HSF1 = HSF1 (Homo sapiens, UniProt Q00613 1-529); conditions: protein: recombinant; tags: N-terminal GST; chain copies: 3; dsDNA, one strand shown
In short: as §1

SPIC = target: T8, SPIC (Homo sapiens, UniProt Q8N5J4 1-248); conditions: protein: recombinant; tags: N-terminal GST; dsDNA, one strand shown
T8 sequence: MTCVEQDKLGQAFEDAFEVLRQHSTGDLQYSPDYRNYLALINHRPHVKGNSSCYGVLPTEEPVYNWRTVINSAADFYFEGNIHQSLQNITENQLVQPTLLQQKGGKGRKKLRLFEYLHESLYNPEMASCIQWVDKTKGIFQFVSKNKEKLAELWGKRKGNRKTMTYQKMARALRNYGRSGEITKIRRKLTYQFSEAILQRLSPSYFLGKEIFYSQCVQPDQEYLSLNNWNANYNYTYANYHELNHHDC
In short: as §1

ELF4 = ELF4 (Homo sapiens, UniProt Q99607 1-663); conditions: protein: recombinant; tags: N-terminal GST; dsDNA, one strand shown
In short: as §1

ELK4 = target: T9, ELK4 (Homo sapiens, UniProt P28324-2 1-405); conditions: protein: recombinant; tags: N-terminal GST; dsDNA, one strand shown
T9 sequence: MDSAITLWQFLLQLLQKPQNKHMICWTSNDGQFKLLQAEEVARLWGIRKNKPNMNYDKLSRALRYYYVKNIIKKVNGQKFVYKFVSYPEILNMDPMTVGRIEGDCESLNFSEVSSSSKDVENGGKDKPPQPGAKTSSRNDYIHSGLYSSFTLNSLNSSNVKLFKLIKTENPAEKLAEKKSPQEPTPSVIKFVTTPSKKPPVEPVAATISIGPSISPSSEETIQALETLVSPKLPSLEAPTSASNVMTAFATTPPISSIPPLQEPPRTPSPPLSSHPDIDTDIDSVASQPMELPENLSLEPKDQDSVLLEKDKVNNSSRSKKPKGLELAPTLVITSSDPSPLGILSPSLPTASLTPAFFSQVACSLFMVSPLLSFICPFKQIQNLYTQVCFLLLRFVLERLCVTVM
In short: as §1

ETV2 = target: T10, ETV2 (Homo sapiens, UniProt O00321 1-342); conditions: protein: recombinant; tags: N-terminal GST; dsDNA, one strand shown
T10 sequence: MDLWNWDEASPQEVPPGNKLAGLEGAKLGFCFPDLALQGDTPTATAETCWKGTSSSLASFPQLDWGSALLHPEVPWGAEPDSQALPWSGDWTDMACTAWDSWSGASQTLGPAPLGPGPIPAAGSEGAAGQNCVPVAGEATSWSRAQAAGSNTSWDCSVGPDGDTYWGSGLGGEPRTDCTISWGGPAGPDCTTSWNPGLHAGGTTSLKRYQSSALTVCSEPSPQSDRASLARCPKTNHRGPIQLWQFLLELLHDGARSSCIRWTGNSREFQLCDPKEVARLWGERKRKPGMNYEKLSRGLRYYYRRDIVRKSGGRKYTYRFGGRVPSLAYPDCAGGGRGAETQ
In short: as §1

ELF3 = target: T11, ELF3 (Homo sapiens, UniProt P78545 1-371); conditions: protein: recombinant; tags: N-terminal GST; dsDNA, one strand shown
T11 sequence: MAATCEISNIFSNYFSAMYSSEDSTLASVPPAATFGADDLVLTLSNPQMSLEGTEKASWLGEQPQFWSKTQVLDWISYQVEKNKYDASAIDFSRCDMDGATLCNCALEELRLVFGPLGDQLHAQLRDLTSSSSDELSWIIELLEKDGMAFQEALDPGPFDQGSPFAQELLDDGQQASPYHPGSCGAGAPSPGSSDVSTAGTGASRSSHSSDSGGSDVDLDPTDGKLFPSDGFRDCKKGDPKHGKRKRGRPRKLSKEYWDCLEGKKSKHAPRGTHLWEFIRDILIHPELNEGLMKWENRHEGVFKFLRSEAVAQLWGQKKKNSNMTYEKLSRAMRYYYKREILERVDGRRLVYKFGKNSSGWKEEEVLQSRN
In short: as §1

ETV1 = ETV1 (Homo sapiens, UniProt P50549 1-477); conditions: protein: recombinant; tags: N-terminal GST; dsDNA, one strand shown
In short: as §1

SPIB, sequence (Q01892 whole entry): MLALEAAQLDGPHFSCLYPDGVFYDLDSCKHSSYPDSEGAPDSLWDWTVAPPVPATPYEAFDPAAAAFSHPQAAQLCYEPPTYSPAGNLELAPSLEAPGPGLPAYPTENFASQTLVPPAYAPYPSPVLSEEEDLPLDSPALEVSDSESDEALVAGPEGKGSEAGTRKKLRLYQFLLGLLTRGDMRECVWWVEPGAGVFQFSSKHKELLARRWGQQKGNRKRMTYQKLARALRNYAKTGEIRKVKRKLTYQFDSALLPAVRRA
ELF4, sequence (Q99607 whole entry): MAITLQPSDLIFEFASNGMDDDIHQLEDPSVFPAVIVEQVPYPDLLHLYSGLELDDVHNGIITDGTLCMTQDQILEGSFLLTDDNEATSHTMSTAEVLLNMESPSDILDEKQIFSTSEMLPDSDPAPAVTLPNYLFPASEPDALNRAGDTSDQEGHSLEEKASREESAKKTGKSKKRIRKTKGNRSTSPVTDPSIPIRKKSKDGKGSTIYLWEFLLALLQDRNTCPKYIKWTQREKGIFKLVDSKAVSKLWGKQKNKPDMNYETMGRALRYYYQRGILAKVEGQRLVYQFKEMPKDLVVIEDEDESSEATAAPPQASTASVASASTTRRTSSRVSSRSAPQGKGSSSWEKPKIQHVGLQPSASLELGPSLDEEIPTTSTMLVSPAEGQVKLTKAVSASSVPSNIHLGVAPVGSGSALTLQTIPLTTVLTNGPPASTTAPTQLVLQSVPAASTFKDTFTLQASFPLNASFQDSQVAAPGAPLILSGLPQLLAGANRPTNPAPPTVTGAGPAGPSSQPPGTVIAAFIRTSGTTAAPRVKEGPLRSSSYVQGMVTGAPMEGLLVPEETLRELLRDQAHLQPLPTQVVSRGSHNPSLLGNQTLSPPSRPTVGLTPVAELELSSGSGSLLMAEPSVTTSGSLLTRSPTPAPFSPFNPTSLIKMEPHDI
ELF1, sequence (P32519 whole entry): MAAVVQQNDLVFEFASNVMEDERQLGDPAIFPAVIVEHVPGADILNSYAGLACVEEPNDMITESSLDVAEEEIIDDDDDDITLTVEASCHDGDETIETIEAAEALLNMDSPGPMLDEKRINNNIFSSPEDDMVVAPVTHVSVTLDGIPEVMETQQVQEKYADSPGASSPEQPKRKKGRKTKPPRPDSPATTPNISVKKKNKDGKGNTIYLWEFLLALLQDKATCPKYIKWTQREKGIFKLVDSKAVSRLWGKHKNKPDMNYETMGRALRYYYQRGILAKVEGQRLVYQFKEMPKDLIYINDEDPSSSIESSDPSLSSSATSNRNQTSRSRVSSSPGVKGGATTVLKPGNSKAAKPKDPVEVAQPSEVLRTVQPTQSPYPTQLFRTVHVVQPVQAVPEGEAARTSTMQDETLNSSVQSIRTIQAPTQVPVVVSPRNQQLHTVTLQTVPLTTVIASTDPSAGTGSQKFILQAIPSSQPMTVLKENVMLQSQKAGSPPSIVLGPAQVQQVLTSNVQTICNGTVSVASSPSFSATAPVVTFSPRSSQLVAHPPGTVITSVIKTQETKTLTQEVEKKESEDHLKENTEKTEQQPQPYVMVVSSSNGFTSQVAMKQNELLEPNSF
ETV1, sequence (P50549 whole entry): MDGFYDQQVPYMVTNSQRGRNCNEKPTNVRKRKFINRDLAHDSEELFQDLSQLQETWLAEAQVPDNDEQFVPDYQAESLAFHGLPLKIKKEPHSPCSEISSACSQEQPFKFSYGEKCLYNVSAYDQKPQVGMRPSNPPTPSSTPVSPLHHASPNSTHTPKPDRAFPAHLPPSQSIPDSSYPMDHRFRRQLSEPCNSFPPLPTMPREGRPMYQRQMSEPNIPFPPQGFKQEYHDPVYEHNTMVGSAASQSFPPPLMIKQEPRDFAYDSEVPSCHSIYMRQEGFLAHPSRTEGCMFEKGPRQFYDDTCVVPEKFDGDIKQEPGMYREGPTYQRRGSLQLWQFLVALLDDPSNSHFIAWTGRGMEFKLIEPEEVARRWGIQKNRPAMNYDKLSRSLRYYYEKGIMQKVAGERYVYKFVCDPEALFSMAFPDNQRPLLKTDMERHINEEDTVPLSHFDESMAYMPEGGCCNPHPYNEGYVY
HSF1, sequence (Q00613 whole entry): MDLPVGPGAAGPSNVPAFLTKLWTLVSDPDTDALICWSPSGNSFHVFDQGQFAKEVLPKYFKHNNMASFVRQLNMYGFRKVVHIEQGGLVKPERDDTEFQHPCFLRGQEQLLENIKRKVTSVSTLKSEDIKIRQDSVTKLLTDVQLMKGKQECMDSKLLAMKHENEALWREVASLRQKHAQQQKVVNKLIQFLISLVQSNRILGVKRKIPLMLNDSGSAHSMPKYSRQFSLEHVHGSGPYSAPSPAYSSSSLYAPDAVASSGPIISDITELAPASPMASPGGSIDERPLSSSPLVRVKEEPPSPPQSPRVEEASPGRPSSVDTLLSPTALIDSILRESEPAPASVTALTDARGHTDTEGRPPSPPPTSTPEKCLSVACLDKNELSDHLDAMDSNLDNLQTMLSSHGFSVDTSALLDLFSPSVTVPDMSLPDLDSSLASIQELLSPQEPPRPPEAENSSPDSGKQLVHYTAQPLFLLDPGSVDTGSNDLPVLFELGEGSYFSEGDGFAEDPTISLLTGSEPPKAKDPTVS
ETV5, sequence (P41161 whole entry): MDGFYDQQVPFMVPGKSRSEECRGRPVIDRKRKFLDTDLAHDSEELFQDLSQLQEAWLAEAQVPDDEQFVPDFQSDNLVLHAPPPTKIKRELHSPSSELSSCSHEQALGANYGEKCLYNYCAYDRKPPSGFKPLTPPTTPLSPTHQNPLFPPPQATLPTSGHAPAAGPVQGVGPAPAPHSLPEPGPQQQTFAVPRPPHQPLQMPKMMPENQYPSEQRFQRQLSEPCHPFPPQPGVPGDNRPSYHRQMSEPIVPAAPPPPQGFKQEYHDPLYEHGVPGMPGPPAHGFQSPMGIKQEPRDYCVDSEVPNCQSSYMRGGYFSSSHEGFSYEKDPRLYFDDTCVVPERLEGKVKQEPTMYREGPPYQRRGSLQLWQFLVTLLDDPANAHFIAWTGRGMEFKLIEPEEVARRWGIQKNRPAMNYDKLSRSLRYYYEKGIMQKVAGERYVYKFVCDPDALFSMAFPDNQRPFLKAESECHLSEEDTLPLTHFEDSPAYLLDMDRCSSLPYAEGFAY

**Q.** Which results are given for ACTGCG?
**A.** binding signal (FLI1): 1.24 fold enrichment (6-mer frequency, TF over GST control); binding signal (ELK1): 1.32 fold enrichment (6-mer frequency, TF over GST control); binding signal (GABPA): 1.26 fold enrichment (6-mer frequency, TF over GST control); binding signal (ERG): 1.26 fold enrichment (6-mer frequency, TF over GST control); binding signal (ELF1): 1.35 fold enrichment (6-mer frequency, TF over GST control); binding signal (EHF): 1.37 fold enrichment (6-mer frequency, TF over GST control); binding signal (SPI1): 1.33 fold enrichment (6-mer frequency, TF over GST control); binding signal (SPIB): 1.3 fold enrichment (6-mer frequency, TF over GST control); binding signal (ELK3): 1.25 fold enrichment (6-mer frequency, TF over GST control); binding signal (FEV): 1.26 fold enrichment (6-mer frequency, TF over GST control); binding signal (ETV5): 1.21 fold enrichment (6-mer frequency, TF over GST control); binding signal (HSF1): 1.06 fold enrichment (6-mer frequency, TF over GST control); binding signal (SPIC): 1.14 fold enrichment (6-mer frequency, TF over GST control); binding signal (ELF4): 1.28 fold enrichment (6-mer frequency, TF over GST control); binding signal (ELK4): 1.06 fold enrichment (6-mer frequency, TF over GST control); binding signal (ETV2): 1.42 fold enrichment (6-mer frequency, TF over GST control); binding signal (ELF3): 1.16 fold enrichment (6-mer frequency, TF over GST control); binding signal (ETV1): 1.27 fold enrichment (6-mer frequency, TF over GST control)
